Compounds without any hit were thinned out: in the full panel of roughly 83,000, 20% have a hit.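 In brief: 96-well plates, 48 h treatment, single concentration, percent growth endpoint.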 A number with no mark means an inactive call. Active and inactive are the calls of the source. Rule for the calls: active = growth percent below 10; inactive = the rest.

Common to all, as to assay: NCI-60 one-dose screen, 48 h (100 = growth as untreated, 0 = no growth, -100 = all killed)
Common to all, as to details: 10 µM unless noted

The test system of assay [1] is SN12C renal.
In assay [2] the test system is UO-31 renal.
Assay [3] concerns ACHN renal.
Assay [4] deals with CAKI-1 renal.
The test system of assay [5] is A498 renal.
The subject of assay [6] is CCRF-CEM leukemia.
In assay [7] the test system is MOLT-4 leukemia.
The subject of assay [8] is SR leukemia.
For assay [9], the system named is RPMI-8226 leukemia.
Assay [10] has as its system OVCAR-8 ovarian.
For assay [11], the system named is OVCAR-5 ovarian.
Assay [12] has as its system IGROV1 ovarian.
Assay [13] deals with OVCAR-3 ovarian.
Assay [14] relates to HS 578T breast.
Assay [15] deals with NCI/ADR-RES ovarian.
Assay [16] concerns OVCAR-4 ovarian.
Assay [17] deals with SK-OV-3 ovarian.
The test system of assay [18] is EKVX NSCLC.
The subject of assay [19] is TK-10 renal.

In the case of `COc1ccc(-c2cc(-c3cccnc3)nc3sc(C(=O)Nc4ccccc4)c(N)c23)cc1OC`, the growth in assay [1] was 57.2%; in [2], 32.2%; in [3], 41.1%; in [4] it was 46.7%; in assay [5], 65.1%; in assay [6] it was 36.9%. The growth was 32.1% in assay [7]; 52.3% in [8]; 0.963% (active) in assay [9]; 58.8% in [10]; 86.8% in [11]; 68.9% in assay [12]. The figures for the growth in [13], in [14] and in assay [15] were 71.4%, 28.4% and 54.4%, respectively.
Consider `COc1ccccc1NC(=O)c1sc2nc3c(cc2c1N)C(=O)CCC3`, for which the growth in [1] is 70.2%; in assay [2], 70.5%; in assay [3], 70.4%; in [4], 52.7%; in [5] it was -5.03% (active); in [6] it was 67.7%. The growth is 89.6% in assay [7]; 64% in assay [8]; 84.3% in assay [9]; 90.6% in [10]; 76.1% in assay [11]; 91.4% in [16]. For the same compound, the growth in assay [17] was 39%; in assay [12] it was 82.9%; in assay [13], 87%; in [14], 65.6%; in assay [15], 58.6%.
On to `Cc1cc(C)cc(S(=O)(=O)n2ccc(-c3ccc4c(c3)CCC(C)(C)O4)n2)c1`, for which the growth in [1] is 88%; in assay [2], 75%; in [3], 92.8%; in [4] it was 72.5%; in assay [5] it was 63%; in [6], 96.3%. In addition, the growth in assay [7] is 91.4%; in assay [8], 76.5%; in assay [9], 73.2%; in assay [10], 91%; in assay [11], 116%; in assay [16], 67.3%. Moreover, the growth in assay [13] is 87.9%; in assay [14], 92.7%; in [15] it was 79%.
Take `O=C1c2cc3c(cc2-c2c1c1ccc(Cl)cc1c(=O)n2CCCNCCO)OCO3`: the growth in assay [18] is -65.3% (active); in assay [1], -66.6% (active); in [3], -87.5% (active); in [4], -80% (active); in assay [5], -94.4% (active); in assay [6], -24.9% (active). Besides, the growth is -34.5% (active) in assay [7]; -43.8% (active) in [8]; -30.5% (active) in assay [9]; -64.7% (active) in assay [10]; -78.8% (active) in assay [11]; -64.8% (active) in [16]. For the same compound, the growth in [17] was -8.64% (active); in [12], -66.7% (active); in assay [13] it was -81.1% (active); in assay [14] it was -49.6% (active); in assay [15], -51.1% (active).
Take `CCN(CC)CCCCCCCNc1c2ccc(Cl)cc2nc2ccc(OC)cc12`: the growth in assay [18] was -6.42% (active); in assay [1] it was 0.458% (active); in assay [2] it was -52% (active); in assay [3], -39.1% (active); in [5], -92.1% (active); in assay [6] it was 0.0912% (active). Also, the growth in assay [7] was -11.3% (active); in [8] it was -16.5% (active); in assay [10], -41.8% (active); in assay [11], -8.18% (active); in [16], -43% (active); in assay [17], -30.7% (active). Further, the growth was -64.3% (active) in assay [12], -39.6% (active) in assay [13], -42.7% (active) in [14] and 12.7% in [15].
As to `O=C1/C(=C/c2ccc(F)cc2)Cc2ccccc21`, the growth was 99.5% in assay [1]; 92.5% in assay [2]; 96.7% in assay [19]; 98.2% in assay [3]; 113% in [4]; 98.3% in assay [7]. Moreover, the growth is 98% in assay [9]; 101% in assay [10]; 92.6% in assay [11]; 87.7% in [16]; 110% in assay [17]; 110% in assay [13]. Besides, the figures for the growth in [14] and in assay [15] were 109% and 107%, respectively.
`O=C(CSc1nnc(-c2cc(-c3ccccc3)nc3ccccc23)o1)c1ccc(Br)cc1`: the growth in assay [18] was 107%; in assay [1] it was 98%; in [3], 107%; in assay [4] it was 91.2%; in [5], 102%; in assay [6], 105%. Also, the growth in assay [7] is 104%; in assay [8], 83.7%; in [9], 109%; in [10], 100%; in assay [11] it was 104%; in assay [16], 106%. Moreover, the values for the growth in [17], in [12] and in assay [13] were 112%, 102% and 108%, respectively.
Consider `CN(C)CCCNc1nn2c(=O)c3ccccc3nc2c2ccccc12`, for which the growth in [18] was 53.5%; in assay [1], 58.3%; in assay [19], 75.3%; in assay [4] it was 20.8%; in assay [5], 92%; in assay [6], 30.3%. Also, the growth is -19.6% (active) in [7]; 48.8% in [9]; 80.9% in assay [11]; 77.4% in assay [16]; 54.6% in assay [17]; -12.2% (active) in assay [12]. Further, the growth is 57.7% in [13], 61.6% in assay [14] and 72.7% in [15].
Regarding `COc1ccc(C2=NN(C(C)=O)C(c3cccc(Nc4ccnc5cc(Cl)ccc45)c3)C2)cc1` (configuration not stated), the growth was 48.5% in [1]; 37.5% in assay [2]; 58.3% in assay [19]; 60.8% in [3]; 33.1% in assay [5]; 40.8% in assay [6]. Moreover, the growth is 22.3% in [7]; -8.23% (active) in [8]; 41% in assay [9]; 50% in [10]; 87.2% in assay [11]; 42% in assay [16]. The growth is 52.9% in [17], 65.7% in [12], 59.3% in assay [13] and 43.6% in [15].
Take `COc1cc(C(=O)c2cc3c(cc2C)OCO3)cc(OC)c1OC`: the growth in assay [1] was 32.4%; in assay [2], 44.8%; in assay [19], 62.8%; in assay [3], 36.3%; in assay [4], 13.5%; in assay [5] it was -2.13% (active). In addition, the growth in assay [7] was 23.1%; in [9], 39.1%; in assay [10], 20.4%; in assay [11], 43.1%; in assay [16], 38%; in assay [17] it was 11.1%. The growth in assay [13] was 5.31% (active); in assay [14], 44.3%; in [15] it was 15.3%.
As for `Nc1c(C(=O)Nc2cccc(Cl)c2)sc2nc3c(cc12)C(O)CCC3` (configuration not stated), the growth was 35.5% in assay [1]; 41.9% in assay [2]; 37% in assay [4]; -10.6% (active) in [5]; 15.7% in assay [6]; 16.3% in assay [7]. Further, the growth in assay [8] was 8.19% (active); in assay [9], 6.38% (active); in assay [10], 36.8%; in [11] it was 51.2%; in assay [16] it was 52.7%; in [17], 35.4%. Further, the growth in assay [12] is 31.1%; in [13], -33.4% (active); in assay [14], 24.5%; in [15] it was 8.73% (active).
Turning to `COc1cccc(/C=C2\Cc3ccccc3C2=O)c1`, the growth was 98.8% in [1]; 90.7% in [2]; 103% in assay [19]; 104% in [3]; 96.9% in assay [4]; 93.3% in assay [7]. Besides, the growth in assay [9] is 98.6%; in assay [10], 97.2%; in assay [11], 111%; in [16], 101%; in [17], 101%; in assay [12] it was 99.3%. For the same compound, the results for the growth in assay [13], in assay [14] and in assay [15] were 110%, 111% and 105%, respectively.
Turning to `O=C(/C=C/c1cccc(Nc2ccnc3cc(Cl)ccc23)c1)c1ccc(Cl)cc1`, the growth in assay [1] is 37.6%; in assay [2], 30.1%; in assay [19] it was 49%; in assay [3], 51.1%; in assay [5] it was 44.1%; in assay [6], 24.4%. In addition, the growth was 24.1% in assay [7]; -9.97% (active) in assay [8]; -9.58% (active) in [9]; 45.1% in [10]; 60.4% in assay [11]; 45.6% in assay [16]. The figures for the growth in [17], in [12] and in assay [15] were 76.7%, 40.7% and 38.1%, respectively.
Take `c1cc[n+](Cc2ccnc3ccccc23)cc1`: the growth in assay [1] is 102%; in assay [2], 73.6%; in [3], 94.2%; in [4], 91.1%; in assay [5], 109%; in assay [7], 108%. In addition, the growth in assay [8] is 24.1%; in assay [9], 97.1%; in [10], 99.6%; in [11] it was 103%; in assay [17], 103%; in assay [12] it was 117%. Also, the growth in assay [13] was 118%; in assay [14] it was 109%; in assay [15], 109%.
As to `CCOC(=O)c1cnc2c(C)cc(C)cc2c1NCCCN(C)C`, the growth is 41% in [18]; 37.6% in assay [1]; 30.7% in [19]; 28.7% in assay [3]; -7.71% (active) in assay [4]; 64.5% in [5]. Moreover, the growth was 19.8% in assay [6]; 5.24% (active) in assay [7]; 7.09% (active) in [9]; 38.6% in [11]; 44.4% in [16]; 38.6% in assay [17]. In addition, the growth in assay [12] was 5.17% (active); in [13] it was 34.5%; in assay [14], 65.7%; in assay [15], 31.7%.
Turning to `O=C1/C(=C/c2cccc(Cl)c2)CCc2ccccc21`, the growth is 95.9% in assay [1]; 76.1% in assay [2]; 85.9% in assay [19]; 103% in assay [3]; 76.9% in assay [4]; 83.3% in assay [7]. Moreover, the growth is 22.3% in [9]; 91.1% in assay [10]; 111% in assay [11]; 100% in assay [16]; 114% in [17]; 94% in [12]. Further, the figures for the growth in [13], in [14] and in assay [15] were 104%, 110% and 100%, respectively.

The values above are taken from PubChem BioAssay (NCI).
